Measurements from PubChem BioAssay AID2778 (National Center for Advancing Translational Sciences (NCATS), 2010).
Results filed as inconclusive are left out. A call without a number means that no potency is given here. Calls of active or inactive are those of the source. Calls follow the shape of the dose curve; as a rule, active = well fitted inhibition curve with a large enough effect; inconclusive = small, poorly fitted or top-dose-only effect, or effect the other way; inactive = flat fitted curve, though single readings scatter.

Each compound was assayed against Menin (Homo sapiens) (UniProt O00255) (assay: Confirmation of Inhibitors Targeting the Menin-MLL Interaction in MLL Related Leukemias: Confirmation in an HTRF (commercial TR-FRET) Assay using His-tagged menin and biotin-labeled MLL peptide). Conditions: His-menin / biotin-MLL peptide binding; series mostly up to 126 µM.
Sequence of Menin (Homo sapiens) (O00255 whole entry, looked up): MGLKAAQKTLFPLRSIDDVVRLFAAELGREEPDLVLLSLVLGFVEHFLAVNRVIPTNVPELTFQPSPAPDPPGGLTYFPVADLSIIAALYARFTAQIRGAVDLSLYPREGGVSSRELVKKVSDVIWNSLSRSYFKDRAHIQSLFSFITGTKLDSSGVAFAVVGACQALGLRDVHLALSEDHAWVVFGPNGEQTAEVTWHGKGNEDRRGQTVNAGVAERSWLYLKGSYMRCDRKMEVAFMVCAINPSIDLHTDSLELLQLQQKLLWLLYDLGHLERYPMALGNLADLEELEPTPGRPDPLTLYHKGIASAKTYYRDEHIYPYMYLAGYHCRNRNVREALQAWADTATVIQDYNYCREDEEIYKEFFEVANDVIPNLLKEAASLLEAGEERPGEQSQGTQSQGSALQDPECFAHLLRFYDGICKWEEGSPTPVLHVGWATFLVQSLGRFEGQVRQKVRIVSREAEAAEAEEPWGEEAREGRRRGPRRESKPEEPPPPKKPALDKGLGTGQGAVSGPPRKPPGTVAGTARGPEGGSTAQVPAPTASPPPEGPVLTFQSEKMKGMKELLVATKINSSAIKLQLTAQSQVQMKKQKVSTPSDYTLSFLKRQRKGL
Source text: qHTS Assay for Inhibitors Targeting the Menin-MLL Interaction in MLL Related Leukemias
NIH Chemical Genomics Center [NCGC]
NIH Molecular Libraries Probe Centers Network [MLPCN]
Assay Submitter (PI): Jolanta Grembecka, Tomasz Cierpicki, University of Virginia
Translocations of the MLL (Mixed Lineage Leukemia) gene are frequently found in human leukemias affecting both children and adults. Fusion of MLL to one of more than 60 genes results in generation of oncogenic proteins upregulating Hox genes, which are vital to blood cell development. Patients harboring fusion of the MLL gene suffer from aggressive leukemias and respond poorly to available therapies. All of the oncogenic fusion proteins have a preserved N-terminal fragment of MLL that has been identified to interact with menin. It has been recently discovered that association with menin is critical to the leukemogenic activity of the MLL fusion oncoproteins. Selective targeting of the menin-MLL interaction could provide an attractive therapeutic approach to develop novel drugs for MLL-related leukemias. Small molecules blocking the menin-MLL interaction should reverse the oncogenic potential of MLL fusion proteins.
We have developed and optimized a fluorescence polarization-based assay for the identification of Menin-MLL inhibitors. The assay was run employing two different MLL-derived peptides. The present assay uses a 12 amino acid peptide labeled with fluorescein at its N-terminus. This peptide consists of the menin high affinity binding motif from MLL and is potently bound by menin. Another peptide with a mutated sequence, labeled with Texas Red, was used in parallel as a less stringent screen for inhibitors.
The present assay uses an alternate technology to confirm hits from the primary screen - homogeneous time resolved fluorescence (HTRF).
The Menin protein, the MLL-wild type (w.t.) derived peptide (N-terminal 12 amino acids), the MLL-derived peptide labeled with Texas Red and the MLL-w.t. peptide labeled with Fluorescein were kindly supplied by laboratory of Dr. Jolanta Grembecka, University of Virginia. All protein and peptide solutions were stored in single use aliquots at -80C. The Eu3+ Cyrptate-conjugated mouse monoclonal antibody anti-6 Histidine (Eu3+-AB) and the Streptavidin-XL665 conjugate (XL665) were purchased from Cisbio International (Bedford, MA). All antibody and XL665 conjugate solution stocks were stored in single use aliquots at -20C. The Buffer components for all assays were purchased from Sigma-Aldrich (St. Louis, MO) and Invitrogen (Carlsbad, CA).
1. HTRF reaction buffer: 50 mM Tris-HCl pH 7.5, 50 mM NaCl, 1mM DTT.
Before use, 0.05% BSA is added.
2. His6-Menin protein, MLL-w.t. labeled with biotin.
Stored in singe use aliquots at -80C.
3. MLL-w.t. unlabeled peptide as positive control: 10 uM final in HTRF buffer.
1. Prepare His6-Menin at 200 nM, MLL-w.t.-biotin at 80 nM in HTRF buffer.
2. Prepare His6-Menin at 200 nM, MLL-w.t.-biotin at 80 nM and 10 uM MLL-w.t. unlabeled mixture in HTRF buffer.
3. Dispense 10 ul per well of reagent in step 1 in columns 2, 4-24 in a black 384 well plate, dispense 10 ul per well of reagents from steps 2 in column 1. Incubate plate at ambient for 15 minutes.
4. Transfer 1 uL per well of compound to plate and incubate at ambient for 1 hr.
5. Dispense 10uL of the donor (6His-Cryptate, 3.5 nM final conc.) and acceptor (SA_XL, 10nM final conc.) complex in the HTRF buffer with 0.01% BSA. Incubate for 1h.
Potency is read from the fitted curve at half-maximal effect.

SMILES | Potency
COC(=O)C1[C@H]2SC(C)(C)C(C(=O)OC)N2C(=O)N1Cc1nc2ccccc2s1 (stereo not given in full) | inactive
O=[N+]([O-])c1ccc(S(=O)(=O)c2ccccc2)nc1 | inactive
COc1ccc(CNC(=O)C(c2ccc(O)cc2)N(Cc2ccco2)C(=O)c2snc(C(N)=O)c2N)cc1 (stereo not given) | inactive
COc1ccc(-c2csc(NC(=O)c3cc(-c4cccs4)nc4ccccc34)n2)c(OC)c1 | inactive
Cc1ccccc1CN1CCN(C(C)C(=O)NCc2ccccc2)CC1 (stereo not given) | inactive
O=C(Nc1nccs1)C(Br)C(Br)c1ccccc1 (stereo not given) | inactive
O=C(N/N=C/c1cn(-c2ccccc2)nc1-c1cc2ccccc2o1)c1ccccc1Br | inactive
CCc1nn(C)c2c(=O)c(=O)c2n(C)[nH]1 | inactive
CCCOc1ccc(C(=O)N2CCN(Cc3ccc4c(c3)OCO4)CC2)cc1 | inactive
O=c1[nH]nc(Cc2ccc(-c3ccc(Cl)cc3)o2)c2ccccc12 | inactive
OC(c1ccccn1)(c1ccccn1)c1ccccn1 | inactive
Cc1ccc(S(=O)(=O)c2cc(OC(=O)c3ccco3)ccc2OC(=O)c2ccco2)cc1 | inactive
CCN(CC)c1nc(-c2ccc(C(=O)NN)cc2)nc(-c2ccc(C(=O)NN)cc2)n1 | inactive
NS(=O)(=O)c1ccc(NC(=O)c2ccc(-c3ccccc3)cc2)cc1 | 63.1 µM (active)
C=CCN(CC=C)S(=O)(=O)c1ccc(NC(=S)NC(=O)/C=C/c2cccc3ccccc23)cc1 | inactive
O=C1C(Cl)=C(NC(=O)c2ccccc2)C(=O)C(Cl)=C1NC(=O)c1ccccc1 | inactive
Cn1ncc2c(N3CCCCC3)nc(NCCCO)nc21 | inactive
Cc1ccc(C#CC(C)(O)C(C)(C)C)cn1 (stereo not given) | inactive
CC1(C)CN=C(N2CCN(c3ncnc4sc5c(c34)CCCC5)CC2)S1 | 28.2 µM (active)
O=C(Cn1c(=O)c2c3c(sc2n(Cc2ccccc2)c1=O)CCCC3)NCCO | inactive

SMILES | Potency
CCc1ccccc1NC(=O)COc1cccc(-n2cnnn2)c1 | inactive
O=C(C1=C(O)C(=O)N(CCN2CCOCC2)C1c1cccc(Br)c1)c1cccs1 (stereo not given) | inactive
Cc1nc2oc3c(NCC4CCCO4)ncnc3c2c2c1COC(C)(C)C2 (stereo not given) | inactive
CCOC(=O)N1CCN(C(=O)c2oc3ccc(S(=O)(=O)N(CC)CC)cc3c2C)CC1 | inactive
CC1CCCCN1S(=O)(=O)c1ccc(C(=O)Nc2ccccc2-c2nc3ccccc3[nH]2)cc1 (stereo not given) | inactive
Cc1ccc2nc(-c3ccc(NC(=O)COC(=O)c4ccc(Br)o4)cc3)sc2c1 | inactive
CCc1cc2c(N3CCN(C(=O)c4ccco4)CC3)ncnc2s1 | 100 µM (active)
CCCN1CCN(CC(O)COC(c2ccc(OC)cc2)c2ccc(OC)cc2)CC1 (stereo not given) | inactive
O=c1c2ccccc2nc(N/N=C/c2c(O)ccc3ccccc23)n1O | inactive
COc1ccc(OC)c(C2C3=C(N=c4s/c(=C\c5cccc(O)c5)c(=O)n42)c2ccccc2CC3)c1 (stereo not given) | inactive
COc1cc(O)c(C(=O)c2ccccc2)cc1O | inactive
CCN1C(=O)c2ccccc2S(=O)(=O)c2ccc(C(=O)NCCCN(CC(C)C)CC(C)C)cc21 | inactive
CN1CCN(CC(=O)c2ccccc2F)CC1 | inactive
Cc1cnc(CNc2ccnc(-c3ccoc3)n2)cn1 | inactive
O=C1NC(=S)N/C1=C/c1ccc2ccccc2c1 | inactive
O=S(=O)(Nc1cccc(-c2cn3cccnc3n2)c1)c1ccccc1 | inactive
COc1ccc2[nH]c3c(C)c4ccncc4c(C)c3c2c1 | 89.1 µM (active)
COc1ccccc1/C=C/C(=O)NC(=S)Nc1ccc(S(=O)(=O)N(C)c2ccccc2)cc1 | inactive
CCOC(=O)N1CCN(CC(=O)N2c3ccccc3Sc3ccccc32)CC1 | inactive
CCn1ncc(C(=O)Nc2cc(C)on2)c1C | inactive
